Values joined by “and” are separate entries in the source; they are usually repeats but may differ in a detail not shown here. Identical values can stand only once. Results filed as inconclusive are left out. Active and inactive are the calls of the source. The call rests on the fitted dose curve; in most records, active means well fitted cell-killing curve with a large enough effect; inconclusive means small, poorly fitted or top-dose-only effect; inactive means flat fitted curve, though single readings scatter.
Experiment: Cellular viability qHTS for adrenocortical cancer (ACC) cell line SW-13 (AID 1963989); further: nearly all actives have a fitted effect of over 65% in size;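 on activity (max response): cells grown in serum-free medium with ITS supplement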
Conditions: SW-13 ACC cells viability, CellTiter-Glo, 48 h; activity (max response): stronger effect = lower value
Procedure, shortened: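 Compound titrations (up to 46 uM final, in DMSO) were applied to SW-13 cells for 48 h at 37C/5% CO2. Reading used CellTiter-Glo after 20 min at room temperature; fitted curves yielded IC50 and efficacy.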
On the % scale 0 is the no-effect control and ±100 the full control effect; potency means the concentration at half of the fitted maximal effect.

Row | Structure (SMILES) | activity (max response) | Potency
1 | CN1CCN(C(=O)c2ccc(-c3ccc4c(C=O)c(O)ccc4c3)s2)CC1 | 9.42% (inactive) | 
2 | O=C(O)Cc1ccccc1Oc1ccc(Cl)cc1Cl | 4.63% (inactive) | 
3 | C[C@H](NC(=O)CCC(F)(F)F)C(=O)N[C@@H]1C(=O)N(CCO)c2ncccc2-c2ccccc21 | -28.7% (inactive) | 
4 | O=C1NC(=O)[C@@H](c2c[nH]c3ccccc23)[C@H]1c1cn2c3c(cccc13)CCC2 |  | 0.398 µM (active)
5 | O=C(O)c1cc(O)c(O)c(O)c1 | -1.2% (inactive) | 
6 | O=C(CO)[C@@H](O)[C@H](O)[C@@H](O)CO | 0.0107% (inactive) | 
7 | O=[N+]([O-])c1ccc(O)c2ncccc12 |  | 2.91 µM (active) and 10 µM (active)
8 | Cc1cc(I)ccc1Nc1c(C(=O)NOCC2CC2)cc(F)c(F)c1F |  | 3.16 µM (active)
9 | C[C@H]1O[C@H](O[C@H]2[C@H](O)[C@@H](O)[C@@H](O[C@H]3[C@H](O)[C@@H](O)C(O)O[C@@H]3CO)O[C@@H]2CO)[C@H](O)[C@@H](O)[C@@H]1N[C@H]1C=C(CO)[C@@H](O)[C@H](O)[C@H]1O (stereo not given in full) | -4.82% (inactive) | 
10 | CCCCc1ncc(/C=C(\Cc2cccs2)C(=O)O)n1Cc1ccc(C(=O)O)cc1 | 6.21% (inactive) | 
11 | CN1CC(=O)N2[C@H](c3ccc4c(c3)OCO4)c3[nH]c4ccccc4c3C[C@@H]2C1=O | 17.1% (inactive) and 13.1% (inactive) | 
12 | c1ccc(-c2ccc(CNc3nc(-c4ccccn4)nnc3-c3ccccc3)cc2)cc1 |  | 11.2 µM (active)
13 | C[C@H]1[C@H](O)O[C@@H]2O[C@@]3(C)CC[C@H]4[C@H](C)CC[C@@H]1[C@@]24OO3 |  | 12.6 µM (active)
14 | CC1=NN(c2ccc(C(=O)O)cc2)C(=O)/C1=C/c1ccc(-c2cc(C)c(C)cc2[N+](=O)[O-])o1 | 11.6% (inactive) | 
15 | CC(=NNC(=O)c1cccc(S(=O)(=O)N2CCOCC2)c1)c1cc(Cl)ccc1O |  | 3.55 µM (active)
16 | CCCc1ccc(OCC(=O)N2CCN(C(=O)COc3ccc(CCC)cc3OC)CC2)c(OC)c1 | 4.95% (inactive) | 
17 | CC(=O)NC(CS)C(=O)O (stereo not given) | -2.17% (inactive) | 
18 | C[N+]1(CC2COC(c3ccccc3)(C3CCCCC3)O2)CCCCC1 (stereo not given) | -27.2% (inactive) | 
19 | Cc1[nH]c2ccc(F)cc2c1-c1nc2c3cccnc3c3ncccc3c2[nH]1 |  | 2.24 µM (active)
20 | CCOCCOC(=O)/C=C/c1ccc(OC)cc1 | -3.52% (inactive) | 

Row | Structure (SMILES) | activity (max response) | Potency
21 | Cc1c(O)cccc1C(=O)NC(CSc1ccccc1)C(O)CN1CC2CCCCC2CC1C(=O)NC(C)(C)C (stereo not given) |  | 28.2 µM (active)
22 | COc1ccc(C2C(=O)c3ccccc3C2=O)cc1 | 8.16% (inactive) | 
23 | C[C@@H](C(=O)Nc1ccc(Cl)cc1)C1CCC(c2ccnc3ccc(F)cc23)CC1 (stereo not given in full) |  | 25.1 µM (active)
24 | COc1cc(C=C2CCC/C(=C\c3ccc(O)c(OC)c3)C2=O)ccc1O |  | 4.61 µM (active)
25 | C[C@H]1CN(C[C@H](Cc2ccccc2)C(=O)NCC(=O)O)CC[C@@]1(C)c1cccc(O)c1 | 8.76% (inactive) | 
26 | NC(=O)NNc1ccccc1 | -10.9% (inactive) | 
27 | CN[C@H](CC(C)C)C(=O)N[C@H]1C(=O)N[C@@H](CC(N)=O)C(=O)N[C@H]2C(=O)N[C@H]3C(=O)N[C@H](C(=O)N[C@H](C(=O)O)c4cc(O)cc(O)c4-c4cc3ccc4O)[C@H](O)c3ccc(c(Cl)c3)Oc3cc2cc(c3O[C@@H]2O[C@H](CO)[C@@H](O)[C@H](O)[C@H]2O[C@H]2C[C@](C)(N)[C@H](O)[C@H](C)O2)Oc2ccc(cc2Cl)[C@H]1O | -12.5% (inactive) | 
28 | O=C(/C=C/c1ccc(CN(CCO)CCc2c[nH]c3ccccc23)cc1)NO |  | 0.708 µM (active)
29 | COc1cccc2c1C(=O)c1c(O)c3c(c(O)c1C2=O)C[C@@](O)(C(=O)CO)C[C@@H]3O[C@H]1C[C@H](N)[C@H](O[C@@H]2CCCCO2)[C@H](C)O1 |  | 0.731 µM (active)
30 | CN1CCN(C2CCC(n3cc(-c4ccc(Oc5ccccc5)cc4)c4c(N)ncnc43)CC2)CC1 (stereo not given) |  | 1.58 µM (active)
31 | CN(Cc1ccc(/C=C/C(=O)NO)cc1)CC12CC3CC(CC(C3)C1)C2 |  | 2.24 µM (active)
32 | COc1cc(OC)c(/C=C/S(=O)(=O)Cc2ccc(OC)c(OP(=O)(O)O)c2)c(OC)c1 |  | 0.0398 µM (active)
33 | CO[C@@]1(NC(=O)C(C(=O)O)c2ccc(O)cc2)C(=O)N2C(C(=O)O)=C(CSc3nnnn3C)CO[C@@H]21 (stereo not given in full) | 13.4% (inactive) | 
34 | C[C@@H](Nc1ncnc2[nH]c(-c3ccc(O)cc3)cc12)c1ccccc1 |  | 3.98 µM (active)
35 | C/C=C/c1ccc(O)c(OC)c1 | 1.66% (inactive) | 
36 | CCCCCCCCCCCCCCCC[N+](C)(C)Cc1ccccc1 |  | 8.2 µM (active)
37 | NS(=O)(=O)c1cc2c(cc1C(F)(F)F)NC(Cc1ccccc1)NS2(=O)=O (stereo not given) | 1.49% (inactive) | 
38 | N[C@@H]1CN(c2c(F)cc3c(=O)c(C(=O)O)cn([C@@H]4C[C@@H]4F)c3c2Cl)CC12CC2 | -10.4% (inactive) | 
39 | Cc1ccc(C(=O)C(=O)O)cc1C | 1.9% (inactive) | 
40 | CNCc1ccccc1 | 8.2% (inactive) | 

From PubChem BioAssay (NCATS)
